Measured values from PubChem BioAssay (NCI).
The panel holds about 79,000 compounds, 15% with a hit somewhere; the sample as a whole holds those more often. The source made the active and inactive calls. No stated cut-off is given here; in the data, active means growth inhibition above about 70%; inactive means the rest.

How the values were obtained:
[1] = NCI Yeast Anticancer Drug Screen. Data for the rad52 strain (AID 147);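 further: 0% = growth of vehicle-treated control cultures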; conditions: S. cerevisiae rad52 mutant growth inhibition, active compounds read high
How it was run: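 Genetically altered yeast (DNA damage repair defect) treated with compound; inhibition calculated relative to vehicle.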

[2] = NCI Yeast Anticancer Drug Screen. Data for the wt1 strain (AID 149);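 further: 0% = growth of vehicle-treated wt1 cultures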; conditions: S. cerevisiae wt1 strain (SPY 50644) growth inhibition, active compounds read high
How it was run: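 Readout: yeast growth inhibition, normalised to vehicle controls, in the wt1 strain exposed to test compounds.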

[3] = NCI Yeast Anticancer Drug Screen. Data for the rad50EPP+ strain (AID 151);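 further: 0% = growth of vehicle-treated control cultures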; conditions: S. cerevisiae rad50 mutant strain, active compounds read high
How it was run: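 Strain rad50EPP+; compound exposure; % growth inhibition vs vehicle.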

[4] = NCI Yeast Anticancer Drug Screen. Data for the mgt1 strain (AID 153); conditions: S. cerevisiae mgt1 mutant growth inhibition, active compounds read high
How it was run: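 Read-out: yeast growth inhibition vs vehicle control. Strain mgt1, drawn from a panel altered in DNA damage repair or cell cycle control.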

[5] = NCI Yeast Anticancer Drug Screen. Data for the rad50 strain (AID 155);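 further: 0% = growth of vehicle-only cultures of the same strain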; conditions: S. cerevisiae rad50 strain growth inhibition, active compounds read high
How it was run: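 Compounds were tested on a yeast strain with an engineered DNA damage repair alteration; the reported value is growth inhibition normalised to vehicle treatment.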

[6] = NCI Yeast Anticancer Drug Screen. Data for the mec2-1 strain (AID 157); conditions: S. cerevisiae mec2-1 strain, active compounds read high
How it was run: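 Cells of the genetically defined mec2-1 yeast strain are incubated with test compound. Inhibition of growth is calculated against vehicle-treated controls.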

[7] = NCI Yeast Anticancer Drug Screen. Data for the rad14 strain (AID 159);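 further: 0% = growth of vehicle-treated control cultures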; conditions: S. cerevisiae rad14 strain growth inhibition, active compounds read high
How it was run: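 Compound-treated yeast with a defined DNA-repair lesion; growth inhibition normalised to vehicle-treated cultures.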

[8] = NCI Yeast Anticancer Drug Screen. Data for the sgs1 mgt1 strain (AID 161);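 further: 0% = growth of cultures given vehicle only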; conditions: S. cerevisiae sgs1 mgt1 strain, active compounds read high
How it was run: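 Inhibition of yeast growth, normalised to vehicle-treated controls, is reported for a strain bearing genetic alterations in DNA damage repair.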

[9] = NCI Yeast Anticancer Drug Screen. Data for the CLN2oe strain (AID 163);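 further: 0% = growth of vehicle-only control cultures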; conditions: S. cerevisiae CLN2oe strain, active compounds read high
How it was run: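 Strain altered in cell-cycle control, incubated with compound; growth compared to solvent-treated controls.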

[10] = NCI Yeast Anticancer Drug Screen. Data for the cln2 rad14 strain (AID 165);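 further: 0% = growth equal to vehicle treated cultures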; conditions: S. cerevisiae cln2 rad14 strain, active compounds read high
How it was run: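 The screen exposed genetically defined yeast (cln2 rad14) to test compounds and scored growth inhibition relative to vehicle-treated controls.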

[11] = NCI Yeast Anticancer Drug Screen. Data for the bub3 strain (AID 167); conditions: S. cerevisiae bub3 mutant strain, active compounds read high
How it was run: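 Growth of a checkpoint-deficient yeast mutant is measured after compound exposure. Values represent inhibition relative to vehicle.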

[12] = NCI Yeast Anticancer Drug Screen. Data for the wt2 strain (AID 169);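 further: 0% = growth of vehicle-treated yeast cultures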; conditions: S. cerevisiae wt2 strain growth inhibition, active compounds read high
How it was run: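 Steps: yeast strain treated with compound; growth recorded; inhibition calculated relative to cultures given vehicle alone.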

[13] = NCI Yeast Anticancer Drug Screen. Data for the mlh1 strain (AID 171);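 further: 0% = growth of vehicle-treated control cultures of the same strain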; conditions: S. cerevisiae mlh1 strain growth inhibition, active compounds read high
How it was run: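 Yeast screen: mutant strain plus compound, growth scored against vehicle control wells.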

[14] = NCI Yeast Anticancer Drug Screen. Data for the sgs1 strain (AID 173);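 further: 0% = growth of vehicle-only control cultures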; conditions: S. cerevisiae sgs1 mutant, active compounds read high
How it was run: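 Inhibition of yeast growth served as the measure. The mutant strain was treated with each compound, and growth was normalised to cultures receiving vehicle alone.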

[15] = NCI Yeast Anticancer Drug Screen. Data for the mlh1 rad18 strain (AID 175); conditions: S. cerevisiae mlh1 rad18 strain growth inhibition, active compounds read high
How it was run: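 Compound-treated yeast growth, normalised to vehicle controls. Strain bears defined DNA repair mutations.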

[16] = NCI Yeast Anticancer Drug Screen. Data for the rad18 strain (AID 177); conditions: S. cerevisiae rad18 mutant growth inhibition, active compounds read high
How it was run: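 Inhibition values reflect reduced yeast growth compared with vehicle-treated controls, using a strain engineered with a DNA damage repair defect.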

[17] = at 5.0 µM (retest, dose inferred, filed as 0.5)
[18] = at 50.0 µM (retest, dose inferred, filed as 5.0)

Measured: growth inhibition

CCOC(=O)c1cnc2c(C(F)(F)F)cccc2c1N=[N+]=[N-]
active: [1]; at 100.0 µM 95% | [2]; at 100.0 µM 87% | [3]; at 33.0 µM 86% | [3]; at 100.0 µM 97% | [4]; at 100.0 µM 93% | [5]; at 100.0 µM 95% | [6]; at 100.0 µM 89% | [7]; at 100.0 µM 98% | [9]; at 100.0 µM 73% | [10]; at 50.0 µM 84.7% | [11]; [18] 91% | [11]; at 100.0 µM 92% | [12]; at 100.0 µM 99% | [13]; at 100.0 µM 98% | [14]; at 100.0 µM 97% | [15]; at 50.0 µM 94.8% | [16]; at 100.0 µM 94%
inactive: [1]; at 1.2 µM 3% | [1]; at 3.7 µM 2% | [1]; at 11.0 µM 2% | [1]; at 33.0 µM 42% | [2]; at 1.2 µM 10% | [2]; at 3.7 µM 1% | [2]; at 11.0 µM 1% | [2]; at 33.0 µM 37% | [3]; at 1.2 µM 4% | [3]; at 3.7 µM 0% | [3]; at 11.0 µM -5% | [4]; at 1.2 µM 0% | [4]; at 3.7 µM -2% | [4]; at 11.0 µM 1% | [4]; at 33.0 µM 52% | [5]; at 1.2 µM -6% | [5]; at 3.7 µM -17% | [5]; [17] 15% | [5]; at 11.0 µM 20% | [5]; at 33.0 µM 42% | [5]; [18] 8% | [5]; at 50.0 µM 29.4% | [6]; at 1.2 µM -3% | [6]; at 3.7 µM -4% | [6]; [17] 2% | [6]; at 11.0 µM -4% | [6]; at 33.0 µM 25% | [6]; [18] -5% | [6]; at 50.0 µM 17.6% | [7]; at 1.2 µM 3% | [7]; at 3.7 µM 4% | [7]; at 11.0 µM 3% | [7]; at 33.0 µM 52% | [8]; [17] 5% | [8]; [18] 31% | [8]; at 50.0 µM 0.9% | [9]; at 1.2 µM -1% | [9]; at 3.7 µM -1% | [9]; at 11.0 µM -2% | [9]; at 33.0 µM 21% | [10]; [17] 45% | [10]; [18] 24% | [11]; at 1.2 µM -2% | [11]; at 3.7 µM -3% | [11]; [17] -3% | [11]; at 11.0 µM -4% | [11]; at 33.0 µM 20% | [11]; at 50.0 µM 67.3% | [12]; at 1.2 µM -1% | [12]; at 3.7 µM 1% | [12]; at 11.0 µM 2% | [12]; at 33.0 µM 68% | [13]; at 1.2 µM -1% | [13]; at 3.7 µM 0% | [13]; at 11.0 µM -1% | [13]; at 33.0 µM 56% | [14]; at 1.2 µM 1% | [14]; at 3.7 µM -2% | [14]; at 11.0 µM -7% | [14]; at 33.0 µM 67% | [15]; [17] 1% | [15]; [18] 21% | [16]; at 1.2 µM -5% | [16]; at 3.7 µM -8% | [16]; at 11.0 µM -10% | [16]; at 33.0 µM 40%

CC(C)/C(Cl)=N\OC(=O)Nc1ccc(F)cc1
inactive: [1]; at 1.2 µM 3% | [1]; at 3.7 µM 6% | [1]; at 11.0 µM 11% | [1]; at 33.0 µM 20% | [2]; at 1.2 µM 2% | [2]; at 3.7 µM -1% | [2]; at 11.0 µM -3% | [2]; at 33.0 µM -5% | [2]; at 100.0 µM -3% | [3]; at 1.2 µM 1% | [3]; at 3.7 µM 11% | [3]; at 11.0 µM 24% | [3]; at 33.0 µM 57% | [4]; at 1.2 µM 3% | [4]; at 3.7 µM 0% | [4]; at 11.0 µM 6% | [5]; at 1.2 µM 5% | [5]; at 3.7 µM 10% | [5]; [17] 24% | [5]; at 11.0 µM 12% | [5]; at 33.0 µM 23% | [5]; [18] 48% | [5]; at 50.0 µM 10.7% | [6]; at 1.2 µM 6% | [6]; at 3.7 µM 10% | [6]; [17] 35% | [6]; at 11.0 µM 13% | [6]; at 33.0 µM 23% | [6]; [18] 63% | [6]; at 50.0 µM 34% | [7]; at 1.2 µM 4% | [7]; at 3.7 µM 8% | [7]; at 11.0 µM 11% | [7]; at 33.0 µM 13% | [7]; at 100.0 µM 69% | [8]; [17] 26% | [9]; at 1.2 µM 12% | [9]; at 3.7 µM 16% | [9]; at 11.0 µM 15% | [9]; at 33.0 µM 14% | [9]; at 100.0 µM 15% | [10]; [17] 27% | [10]; [18] 29% | [10]; at 50.0 µM 38.8% | [11]; at 1.2 µM 13% | [11]; at 3.7 µM 22% | [11]; [17] 52% | [11]; at 11.0 µM 32% | [11]; at 33.0 µM 45% | [12]; at 1.2 µM -1% | [12]; at 3.7 µM -2% | [12]; at 11.0 µM 3% | [13]; at 1.2 µM 1% | [13]; at 3.7 µM 2% | [13]; at 11.0 µM 6% | [13]; at 33.0 µM 62% | [14]; at 1.2 µM -1% | [14]; at 3.7 µM -2% | [14]; at 11.0 µM 13% | [15]; [17] 33% | [15]; [18] 54% | [15]; at 50.0 µM -41.8% | [16]; at 1.2 µM -1% | [16]; at 3.7 µM 0% | [16]; at 11.0 µM 2% | [16]; at 33.0 µM 5% | [16]; at 100.0 µM 56%
active: [1]; at 100.0 µM 78% | [3]; at 100.0 µM 98% | [4]; at 33.0 µM 78% | [4]; at 100.0 µM 99% | [5]; at 100.0 µM 81% | [6]; at 100.0 µM 95% | [8]; [18] 86% | [8]; at 50.0 µM 88.7% | [11]; [18] 83% | [11]; at 50.0 µM 73.8% | [11]; at 100.0 µM 99% | [12]; at 33.0 µM 86% | [12]; at 100.0 µM 99% | [13]; at 100.0 µM 98% | [14]; at 33.0 µM 89% | [14]; at 100.0 µM 99%
